Laboratory results taken from ChEMBL document CHEMBL4888484, “Replenishing the malaria drug discovery pipeline: Screening and hit evaluation of the MMV Hit Generation Library 1 (HGL1) against asexual blood stage Plasmodium falciparum ,using a nano luciferase reporter read-out” (2022).
The campaign covered roughly 150,000 compounds. About 540 (0.36%) showed an effect of 50% or more. This excerpt belongs to a sample that is enriched for strong results.

What follows are compounds tested on Plasmodium falciparum (assay: Primary screen in NF54 nanoGlo assay, in single point, at 2uM, 72h; a lower Z score goes with more inhibition). Details: timepoint 72 hour.
Assay type: functional, Erythrocyte
`CN1CCO[C@@H](CNc2ncnc3c2cnn3-c2ccccc2F)C1` was tested, and the “% Inhibition” value was -1% and the Z score was 0.08.
In the case of `O=C(Nc1cccc2cccnc12)c1csnn1`, the “% Inhibition” value is reported as 6% and the Z score is reported as -1.1.
For `Cc1noc(C)c1CN1C[C@@H]2Oc3cc(F)ccc3C(=O)N(C)[C@@H]2C1`, the “% Inhibition” value was 91% and the Z score was -10.61.
In the case of `CC1(C)[C@H]2CC=C(CCNc3nc(-c4ccncc4)nc4c3CNC4)[C@@H]1C2`, the “% Inhibition” value is reported as 0% and the Z score is reported as -0.03.
In the case of `CC(C)(C)OC(=O)NC1CC(NCC(O)c2ccco2)C12CCC2` (stereo not drawn), the “% Inhibition” value is reported as 0% and the Z score is reported as 0.02.
With `CC[C@@H](CNc1cc(NC2CC2)ncn1)C(=O)O` the “% Inhibition” value was -7% and the Z score was 1.58.
In the case of `COc1ccc(CCn2c(N)c(-c3nc4ccccc4s3)c3nc(C#N)c(C#N)nc32)cc1OC`, the “% Inhibition” value is reported as -5% and the Z score is reported as 0.86.
For `Cc1cc(-c2ccccc2)[n+]2ccccc2n1`, the “% Inhibition” value was -15% and the Z score was 2.36.
`Cc1noc2ncnc(N3CCCC3CC(O)c3cnn(C)c3)c12` (stereo not drawn) was tested, and the “% Inhibition” value was 4% and the Z score was -0.69.
With `C[C@H](OC(=O)CNC(=O)OC(C)(C)C)C(=O)N1CCCCCC1` the “% Inhibition” value was -12% and the Z score was 1.29.
With `CC(=O)Nc1ccc(C)cc1S(=O)(=O)N1CC=C(c2c(C)n(Cc3ccccc3C)c3ccccc23)CC1` the “% Inhibition” value was 92% and the Z score was -8.31.
With `CCOc1cc(CNc2cccc3ccccc23)cc(Br)c1OCC(=O)NC(C)(C)C` the “% Inhibition” value was 56% and the Z score was -9.96.
For `COc1cccc(C(=O)Nc2c3c(nc4ccccc24)CCCC3)c1`, the “% Inhibition” value was 1% and the Z score was -0.12.
`O=C(CNC(=O)NC1CC1)NCCc1cc(F)cc2c1OCOC2` was tested, and the “% Inhibition” value was -2% and the Z score was 0.2.
`CC(NCC(C)N1CCOCC1C)c1cnn(C(C)C)c1` (stereo not drawn) was tested, and the “% Inhibition” value was 1% and the Z score was -0.14.
In the case of `Cc1ccc2c(c1)C(=O)N1CCCC1C(=O)N2CC(=O)NCC1CCCO1` (stereo not drawn), the “% Inhibition” value is reported as -1% and the Z score is reported as 0.1.
For `O=C1CNC(C(=O)N2CCC[C@H]2c2ccncc2)=NN1c1ccccc1`, the “% Inhibition” value was 3% and the Z score was -0.62.
For `CCC(=O)Nc1c(S(=O)(=O)c2ccccc2)c2nc3ccccc3nc2n1[C@@H](C)c1ccccc1`, the “% Inhibition” value was -14% and the Z score was 1.29.
`COCC(=O)Nc1cc(C)nn1-c1nc2c(c(=O)[nH]1)CCC2` was tested, and the “% Inhibition” value was 1% and the Z score was -0.17.
`CN(C)C1(CC2CC2)CCN(Cc2cccc(C#N)c2)CC1` was tested, and the “% Inhibition” value was -3% and the Z score was 0.54.
With `O=C(c1cnn(Cc2ccccc2)c1)N1CCC[C@@H]1CO` the “% Inhibition” value was 5% and the Z score was -0.66.
`COc1ccc(Cc2n[nH]c3c2CN(Cc2nccs2)CC3)cc1OC` was tested, and the “% Inhibition” value was 6% and the Z score was -0.85.
For `Cc1cc(C(=O)N(CC2CCC2)CC(F)(F)F)[nH]n1`, the “% Inhibition” value was -10% and the Z score was 1.63.
With `CC(C)(C)[C@H]1CCc2c(sc(NC(=O)C3(F)C(F)(F)C(F)(F)C(F)(F)C(F)(F)C3(F)F)c2C#N)C1` the “% Inhibition” value was 77% and the Z score was -6.03.
With `CCc1cccc(C)c1NC(=O)Cn1cc(-c2ccccc2)c2ncn(CC)c(=O)c21` the “% Inhibition” value was 4% and the Z score was -0.57.
In the case of `Cc1cnn(CCCNC(=O)C[C@H]2COCCN2Cc2ccc(C)o2)c1`, the “% Inhibition” value is reported as -20% and the Z score is reported as 2.24.
With `C#CCn1cnc(-c2ccccc2)c1NC(=O)CCc1ccc(C(C)C)cc1` the “% Inhibition” value was -7% and the Z score was 0.8.
In the case of `Oc1nc(N2CCOC3(CCCC3)C2)ncc1F`, the “% Inhibition” value is reported as 55% and the Z score is reported as -9.19.
With `O=C(Nc1[nH]c(=O)ncc1F)c1cccc2ccccc12` the “% Inhibition” value was 85% and the Z score was -7.83.
For `COc1ccc2[nH]c3c(c2c1)CCN(C(=O)c1cc(Cl)cc(Cl)c1)[C@@H]3c1ccccc1OC`, the “% Inhibition” value was -11% and the Z score was 1.21.
In the case of `Cn1c(C(=O)N2CC[C@H](N)C2)ccc1-c1ccccc1Br`, the “% Inhibition” value is reported as 0% and the Z score is reported as 0.05.
`Cc1ccc(C(F)(F)C(=O)NCCC(=O)NS(C)(=O)=O)cc1` was tested, and the “% Inhibition” value was 57% and the Z score was -7.27.
With `Cc1nncn1C1CCN(S(=O)(=O)c2ccc(Cl)cc2)CC1` the “% Inhibition” value was -11% and the Z score was 1.89.
`NCc1cccc(C(=O)N2CCc3cc4ccc3[C@@H]2c2cccc(c2)OCCCNC(=O)c2cc(ccc2O)O4)c1` was tested, and the “% Inhibition” value was 86% and the Z score was -13.81.
`CC1CCN(Cc2ccc(-c3ncnn3C(C)(C)C)o2)CC1` was tested, and the “% Inhibition” value was -6% and the Z score was 1.14.
With `CC(C)C(=O)N(Cc1ccc(OS(=O)(=O)C(C)C)cc1)CC1CC1` the “% Inhibition” value was -21% and the Z score was 4.
With `Cc1cccc(N2CCN(C(=O)c3cn4c(n3)COCC4)CC2)c1C` the “% Inhibition” value was -8% and the Z score was 1.36.
For `CCO[C@H]1CN(C)C[C@@H]1Nc1cc(C)nc(Nc2cccc(O)c2)n1`, the “% Inhibition” value was -6% and the Z score was 1.08.
With `Cc1ccc(S(=O)(=O)N(CC(=O)N[C@@H]2C[C@H]3CC[C@@H]2C3)c2cccc(Br)c2)cc1` the “% Inhibition” value was -15% and the Z score was 2.16.
For `CCc1cc2c(N3CC(c4ncc(C5CC5)cn4)C3)ncnc2s1`, the “% Inhibition” value was 0% and the Z score was -0.06.
For `COc1ccc(Nc2nc(N3CCCC3)nc3c2cnn3C)cc1Cl`, the “% Inhibition” value was 27% and the Z score was -3.01.
`COc1cc(C(=O)NCCNC(=O)c2cc(-c3ccccc3)nc3ccccc23)cc(OC)c1OC` was tested, and the “% Inhibition” value was -11% and the Z score was 1.69.
In the case of `CCn1cc(-c2cc(O)cc(CC[C@H]3CCCCN3)c2)c(C)n1`, the “% Inhibition” value is reported as 3% and the Z score is reported as -0.45.
In the case of `Cc1cc(C(=O)N2CCc3cc4ccc3[C@@H]2c2cccc(c2)OCCCNC(=O)c2cc(ccc2O)O4)n(C)n1`, the “% Inhibition” value is reported as -11% and the Z score is reported as 1.41.
For `CS(=O)(=O)N1CCN(S(=O)(=O)N2CCN(c3ccccc3Cl)CC2)CC1`, the “% Inhibition” value was 5% and the Z score was -0.74.
In the case of `CCOc1ccc2c(n1)CCN(C(=O)c1ccsc1)C2`, the “% Inhibition” value is reported as 36% and the Z score is reported as 1.41.
For `Cc1ccc([C@H]2C=NN(c3ccc(Br)cc3)C2=O)cc1`, the “% Inhibition” value was 76% and the Z score was -2.14.
`CC(CCc1cccn1C)NC(=O)NC1CCN(c2cnn(C)c2)C1` (stereo not drawn) was tested, and the “% Inhibition” value was -1% and the Z score was 0.08.
`CCC(C)CS(=O)(=O)NC(C)C1CC1` (stereo not drawn) was tested, and the “% Inhibition” value was -4% and the Z score was 0.39.
For `COc1ccc(CN(Cc2ccncc2)CC2CCN(C3CCN(C)CC3)CC2)c(F)c1`, the “% Inhibition” value was 88% and the Z score was -10.13.
With `CN(CC(F)(F)F)C(=O)CNc1ncccn1` the “% Inhibition” value was 3% and the Z score was -0.38.
`Cc1cc(O)nc2ccc(NC(=O)c3cccc(F)c3)cc12` was tested, and the “% Inhibition” value was 5% and the Z score was -0.52.
For `CN(Cc1cc(-c2ccccc2)n[nH]1)c1cc(C2CC(O)C2)nc(N)n1` (stereo not drawn), the “% Inhibition” value was 7% and the Z score was -1.1.
For `C[C@H]1[C@@H]2[C@@H](O)C([C@H](C)C(=O)NC3CCCCC3)CC[C@@]2(C)CC[C@@H]1NC(=O)CC(C)(C)C` (stereo partly drawn), the “% Inhibition” value was 69% and the Z score was -5.14.
